# Shown are actives, neighbours in structure and some others; about 7.2% of the full set was active somewhere.
# HEK cytotox – cytotoxic compounds in HEK 293 cells | HEK 293 viability, ATP luminescence (CellTiter-Glo), 48-72 h | Potency, µM (doses to about 115 µM), usual class: inhibitors | hit rate 6.6% among 94,000; also: nearly all actives have a fitted effect of over 60% in size
#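 Pintool-delivered compounds were incubated with HEK 293 cells (250 cells/well) at 37 degree Celsius for 48 or 72 hr. ATP-dependent luminescence (CellTiter-Glo) then reported remaining viable cells.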
# FLuc inh – inhibitors of firefly (Photinus pyralis) luciferase | P08659 | hit rate 2.5% among 76,000 | Potency, µM (doses to about 115 µM), actives largely listed as inhibitors | purified P. pyralis luciferase, luminescence, biochemical; also: nearly all actives have a fitted effect of over 65% in size
# Target sequence (P08659 whole entry, looked up): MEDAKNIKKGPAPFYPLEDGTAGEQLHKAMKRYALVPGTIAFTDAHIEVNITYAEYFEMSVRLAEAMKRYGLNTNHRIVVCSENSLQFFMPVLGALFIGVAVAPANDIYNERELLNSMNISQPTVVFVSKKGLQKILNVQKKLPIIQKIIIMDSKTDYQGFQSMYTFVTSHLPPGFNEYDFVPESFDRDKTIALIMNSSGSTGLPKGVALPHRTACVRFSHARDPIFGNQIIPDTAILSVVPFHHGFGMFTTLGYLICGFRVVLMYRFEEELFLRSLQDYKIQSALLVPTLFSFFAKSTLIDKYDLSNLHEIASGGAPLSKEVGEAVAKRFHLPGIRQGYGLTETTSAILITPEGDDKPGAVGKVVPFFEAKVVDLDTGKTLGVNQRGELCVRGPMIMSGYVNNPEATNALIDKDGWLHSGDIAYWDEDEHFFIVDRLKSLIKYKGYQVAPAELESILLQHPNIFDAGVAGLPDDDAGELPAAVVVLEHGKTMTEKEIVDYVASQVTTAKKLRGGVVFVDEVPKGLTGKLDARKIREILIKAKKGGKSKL
#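 Luminescence read by CCD imager after adding enzyme (10nM final) to wells holding compound, titrated in qHTS. Substrates 10uM each D-luciferin and ATP; buffer 50mM Tris acetate pH 7.5, 10mM Mg acetate, Tween-20, BSA.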
# NPR1 antag – human Npr1 receptor antagonism; Potency, µM (doses to about 46.3 µM), usual class: inhibitors; AID 1347048; HEK293 hNpr1 GloSensor cGMP, ANP-stimulated luminescence; hit rate 1.6% among 76,000; calls by dose curve; also: nearly all actives have a fitted effect of over 60% in size
#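 HEK293 cells stably expressing human Npr1 and cGMP GloSensor pGS-40F, loaded 2 h with 2% GloSensor reagent, given compound 30 min at room temperature. Luminescence read before and 20 min after 0.1 nM hNppA.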
# NIH3T3 tox – NIH 3T3 cell cytotoxicity | NIH 3T3 viability, CellTiter-Glo ATP luminescence, 48-72 h | Potency, µM (top dose mostly 96.7 µM), most hits filed as inhibitors | hit rate 4.3% among 94,000 | AID 1345082; also: nearly all actives have a fitted effect of over 55% in size
#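 Luminescent ATP readout (CellTiter-Glo, 10 min RT) after 48 or 72 hr compound exposure of NIH 3T3 cells seeded at 400 cells/well in 1536-well format; quantitative HTS.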
# SNCA expr inhib – inhibitors of alpha-synuclein (SNCA) gene expression. HEK-293 SNCA-luciferase knock-in, luminescence, 24 h. Potency, µM (series often up to 57.2 µM), usual class: inhibitors. hit rate 0.17% among 140,000. AID 1671194; also: nearly all actives have a fitted effect of over 45% in size
# HEK293 viab – reduces viability of HEK-293 SNCA reporter cells; HEK-293-SNCA-luc viability, GF-AFC fluorescence, 24 h; Potency, µM (highest dose often 57.1 µM), usual class: cytotoxic; hit rate 0.12% among 150,000; AID 1671193; also: nearly all actives have a fitted effect of over 30% in size
#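 HEK-293-SNCA-luc cells (1500/well) plated 24 h, then exposed 24 h to a dilution series; GF-AFC added 30 min at 37C, fluorescence 405/540 nm; normalised to medium-only and DMSO wells, Hill fit.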
# A number is an active result; . = inactive; ? = inconclusive; / = no result shown; ! = a repeat was not active; [ ] = another dose, or the depositor's remark. Unless noted, calls follow the shape of the dose curve; as a rule, active = well fitted curve in the direction sought with a large enough effect; inconclusive = small, poorly fitted or top-dose-only effect, or another doubt; inactive = no such curve, though single readings can be large; an effect the other way counts as inactive or inconclusive.
SMILES,HEK cytotox,FLuc inh,NPR1 antag,NIH3T3 tox,SNCA expr inhib,HEK293 viab
CCCS(=O)(=O)N1CCC2(CC1)CC2c1noc(C)n1 (configuration not stated),?,/,/,?,.,.
CN(C)C(=O)c1cn2cc(-c3ccccc3)sc2n1,?,/,/,?,.,.
COc1ccc(C(=O)NC2CCN(c3ccc4nnc(-c5ccccc5)n4n3)CC2)cc1,79.4µM,/,/,?,/,/
O=C(NCCc1ccc(Cl)cc1)C1CCN(Cc2ccccc2-c2ccccc2F)CC1,32µM,/,/,?,/,/
Cc1cc(C)cc(-c2ccc(CN3CCCC3C(=O)NCCc3ccc(F)cc3)cc2)c1 (configuration not stated),44.7µM,/,/,?,.,.
O=C(NCCc1ccccc1)c1cc(-c2cc(Cl)cc(Cl)c2)c2nncn2n1,.,/,/,.,.,.[12.5 µM]
O=[S+]([O-])(Nc1cccnc1)c1ccc2c(c1)OCCN(Cc1ccccc1)C2,?,.,?,?,.,.
Cc1cc(C)cc(-c2ccc(CN3CCCC(NC(=O)Cc4cccc(Cl)c4)C3)cc2)c1 (configuration not stated),25.1µM,/,/,?,?,.
Cc1cc(C)cc(-c2ccc(CN3CCCC(NC(=O)Cc4ccc(F)cc4)C3)cc2)c1 (configuration not stated),31.6µM,/,/,?,?,?
Cc1n[nH]c(C)c1CNC(=O)C1CCN(C(=O)c2ncn3c2COC(c2ccc(F)cc2)C3)CC1 (configuration not stated),.,25µM,.,.,.,.
CCC1(N2CCN(C)CC2)CCN(C(=O)CCC2CCCC2)C1 (configuration not stated),.,.,.,.,.,.
O=C(CCc1ccccc1)N1CC(Oc2cccc(-c3nc(-c4ccccc4)no3)c2)C1,?,/,/,?,.,.
O=C(O)c1ccc(OCCN2CCCCC2)cc1,/,/,/,/,.,.
Cc1ccc(-c2c(C(=O)NCc3cccc(C(F)(F)F)c3)nc3sccn23)cc1,22.4µM,/,/,?,?,.
COc1cccc(-c2ccc(CN3CCCC(N[S+](C)(=O)[O-])C3)cc2)c1 (configuration not stated),?,/,/,?,.,.
COc1ccc(Nc2cnc3ccc(-c4ccc(OC)c(OC)c4)nn23)cc1OC,89.1µM,?,.,20µM,.,.
CCCN1CCC2(CCN(C(=O)c3ccc(OC)cc3)CC2)Oc2ccccc21,44.7µM,.,.,?,.,.
O=C(c1ccsc1)N1CCc2c(nc3cc(-c4ccccc4Cl)[nH]n3c2=O)C1,.,35µM,.,40µM,.,.
CC(C)c1ccc(CN2CC[C@@H]3OCC(=O)N(Cc4ccccc4)[C@H]3CC2)cc1,32µM,.,?,35µM,?,?
c1coc(-c2ccnc3nc(-c4cccs4)nn23)c1,.,.,.,35µM,.,.
Cc1cc(C(=O)NC2CC2)c2c(C3CCNC3)noc2n1 (configuration not stated),.,/,/,.,.,.
CSCCNC(=O)c1cc(Br)cn2ccnc12,.,45µM!,.,.,.,.
Cc1noc(C2CC3(CCN(C(=O)CCc4c[nH]c5ccccc45)CC3)CN2C)n1 (configuration not stated),.,.,.,.,.,.
O=C(Nc1ccc(F)cc1)c1ccc2nc(-c3ccnc(Cl)c3)oc2c1,.,/,/,?,.,.
O=C(NC1CCCN(c2cc(-c3ccccc3)[nH]n2)C1)c1ccc2[nH]ccc2c1 (configuration not stated),?,32µM,.,?,.,.
O=C1CC2(CCN(c3cnc4ccccc4n3)CC2)CN1CCCc1ccccc1,35µM,.,?,?,.,.
C[C@@H](NS(C)(=O)=O)c1onc(-c2cccnc2)c1C(=O)O,.,.,.,.,.,.
Cc1ncoc1C(=O)NCc1cc(Cl)cc2c(C)c(-c3ccccc3)[nH]c12,?,?,2.8µM,?,.,.
